Assay [1] addresses Glutathione peroxidase 1 (Homo sapiens) (UniProt P07203). Put plainly: Primary qHTS Assay for Inhibitors of Recombinant Selenoprotein Glutathione Peroxidase 1 (GPX1) (AID 1845191). Further: nearly all actives have a fitted effect of over 65% in size. Further: potency means the concentration at half of the fitted maximal effect. An outline of the steps:
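Recombinant GPX1 (10 nM final) was preincubated with compound for 30 min at room temperature, then reacted with 1 mM GSH, 0.5 mM CHP, 0.5 mM NADPH and 100 nM glutathione reductase; NADPH fluorescence (340/450 nm) was read at 0 and 15 min.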
On the technique in general: In qHTS, concentration-response curves come from the screen itself.

The target of assay [2] is Phospholipid hydroperoxide glutathione peroxidase GPX4 (Homo sapiens) (UniProt P36969). Description: Primary qHTS Assay for Inhibitors of Recombinant Selenoprotein Glutathione Peroxidase 4 (GPX4) (AID 1845192). Further: nearly all actives have a fitted effect of over 65% in size. The method, boiled down: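 GR-coupled readout: 100 nM GR, 1 mM GSH, 0.5 mM NADPH; NADPH fluorescence (ex 340/em 450 nm) read at t=0 and after 15 min RT. GPX4 200 nM, preincubated 30 min with compound; substrate 0.5 mM CHP.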

The nature of assay [3]: Quantitative High-Throughput drug screen in 47 multiple myeloma cell lines against the NCATS MIPE library collection: FR4_PLB cell viability assay (AID 1918924; further: nearly all actives have a fitted effect of over 35% in size; further: potency means the concentration at half of the fitted maximal effect). An outline of the steps: (§1)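 CellTiter-Glo luminescence (ATP) after 48 h compound exposure, 37C/5% CO2; 500 cells/well; MIPE 4.0 approved/investigational drugs pinned in; DMSO = 100%, media only = 0% viability.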
The nature of assay [4]: Quantitative High-Throughput drug screen in 47 multiple myeloma cell lines against the NCATS MIPE library collection: Delta47_JCRB cell viability assay (AID 1918925; further: nearly all actives have a fitted effect of over 45% in size; further: potency means the concentration at half of the fitted maximal effect). An outline of the steps: (§2)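 Viability readout: CellTiter-Glo luminescence following 5 min room-temperature incubation with reagent. Prior exposure: 48 h, 37C, humidified 5% CO2, 500 cells per well.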
Assay [5] is described as follows: Quantitative High-Throughput drug screen in 47 multiple myeloma cell lines against the NCATS MIPE library collection: EJM_DSMZ cell viability assay (AID 1918926; further: nearly all actives have a fitted effect of over 30% in size; further: potency means the concentration at half of the fitted maximal effect). The method, boiled down:
as §2

Assay [6] is described as follows: Quantitative High-Throughput drug screen in 47 multiple myeloma cell lines against the NCATS MIPE library collection: AMO1_DSMZ cell viability assay (AID 1918927; further: nearly all actives have a fitted effect of over 30% in size; further: potency means the concentration at half of the fitted maximal effect). An outline of the steps: as §2
A short description of assay [7]: Quantitative High-Throughput drug screen in 47 multiple myeloma cell lines against the NCATS MIPE library collection: ARP1_JJKsccF8 cell viability assay (AID 1918928; further: nearly all actives have a fitted effect of over 40% in size; further: potency means the concentration at half of the fitted maximal effect). An outline of the steps: (§3)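 Myeloma cells, 500 per well, were exposed to MIPE 4.0 drugs by pin transfer for 48 h at 37 °C, 5% CO2. Viability was read as ATP luminescence with CellTiter-Glo, normalised to DMSO-only (100%) and medium-only (0%) wells.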

Assay [8] can be described thus: Quantitative High-Throughput drug screen in 47 multiple myeloma cell lines against the NCATS MIPE library collection: ARD_JJKsccE7 cell viability assay (AID 1918929; further: potency means the concentration at half of the fitted maximal effect). The method, boiled down:
as §2

Assay [9] can be described thus: Quantitative High-Throughput drug screen in 47 multiple myeloma cell lines against the NCATS MIPE library collection: Karpas620_DSMZ cell viability assay (AID 1918959). Further: nearly all actives have a fitted effect of over 30% in size. Further: potency means the concentration at half of the fitted maximal effect. The method, boiled down: as §1
Assay [10] concerns the target Luciferin 4-monooxygenase (Photinus pyralis) (UniProt P08659). Description: Primary firefly luciferase (FLuc) qHTS assay for identification of artifact compounds. (AID 1845220). Further: nearly all actives have a fitted effect of over 60% in size. The method, boiled down: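 In this counter-screen for luciferase artifacts, test compounds met substrate (10 uM each luciferin and ATP) before 10 nM enzyme started the reaction. Light output was measured 5 min later.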

Assay [11] can be described thus: Primary fluorescence-based thiol-reactive (MSTI) qHTS assay for identification of artifact compounds. (AID 1845221).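 Further: series mostly up to about 54 µM; thiol-reactive compounds lower the probe fluorescence signal; nearly all actives have a fitted effect of over 65% in size.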 The method, boiled down:
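qHTS titration of compound; 4 uM MSTI, PBS pH 7.4, 2% DMSO; 1 h RT, dark; fluorescence 525/598 nm; normalized to Acetyl-MSTI and MSTI; 4-parameter Hill fit.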

Assay [12] has as its system Nanoluciferase (engineered Oplophorus gracilirostris luciferase). Description: Primary Nanoluciferase (NLuc) qHTS assay for identification of artifact compounds. (AID 1845222).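 Further: NLuc secreted into diluted conditioned medium of S16 cells; series mostly up to about 54 µM.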 The method, boiled down:
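Using secreted nanoluciferase in S16 culture medium (0.22 um filtered, 1:55 dilution), compounds were preincubated 15 min at RT. Signal was generated with Nano-Glo reagent (1:100) over 5 min.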

Assay [13] can be described thus: Primary redox qHTS assay for identification of artifact compounds. (AID 1845223). An outline of the steps:
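Amplex Red (25 uM) and HRP (250 mU/mL) in HBSS, with compounds for 15 min, then 250 uM DTT for 30 min, room temperature, dark. Fluorescence 525/598 nm read; normalized to DMSO and 10 uM DA3003; Hill fit.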

Assay [14] is described as follows: Quantitative High-Throughput drug screen in 47 multiple myeloma cell lines against the NCATS MIPE library collection: KMM1_JCRB cell viability assay (AID 1918960). Further: nearly all actives have a fitted effect of over 30% in size. Further: potency means the concentration at half of the fitted maximal effect. An outline of the steps:
as §3

Assay [15] can be described thus: NCATS anti-infectives library activity on the primary C. elegans qHTS viability assay (AID 1745855; calls by dose curve). The method, boiled down: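 Viability is taken from GFP fluorescence of PE254-GFP-FLuc C. elegans imaged by laser cytometry over 7 days. Ten L1 worms per well grow at 21 °C on TOP10 E. coli capsules with titrated compound; levamisole marks toxicity.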

Records with an inconclusive call do not appear. Activity calls are given as the source filed them. Unless noted, the call rests on the fitted dose curve; in most records, active means well fitted curve in the direction sought with a large enough effect; inconclusive means small, poorly fitted or top-dose-only effect, or another doubt; inactive means no such curve, though single readings can be large; an effect the other way counts as inactive or inconclusive.

The source of these data is PubChem BioAssay (NCATS).

Sequence of Glutathione peroxidase 1 (Homo sapiens) (P07203 whole entry, looked up): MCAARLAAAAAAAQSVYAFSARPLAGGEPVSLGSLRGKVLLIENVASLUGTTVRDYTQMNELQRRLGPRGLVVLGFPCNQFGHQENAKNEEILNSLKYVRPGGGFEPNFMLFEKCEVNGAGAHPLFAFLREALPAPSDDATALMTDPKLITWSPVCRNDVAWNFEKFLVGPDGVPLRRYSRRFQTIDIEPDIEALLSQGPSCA
Sequence of Phospholipid hydroperoxide glutathione peroxidase GPX4 (Homo sapiens) (P36969 whole entry, looked up): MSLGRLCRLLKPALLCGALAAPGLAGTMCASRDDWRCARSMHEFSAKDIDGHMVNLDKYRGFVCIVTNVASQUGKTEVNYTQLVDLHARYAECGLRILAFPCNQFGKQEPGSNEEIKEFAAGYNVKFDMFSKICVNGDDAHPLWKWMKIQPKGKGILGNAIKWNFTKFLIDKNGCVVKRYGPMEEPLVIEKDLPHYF

For `O=C(CCCCCCC(=O)Nc1cccnc1)NO`, the Potency result in assay [1] and in assay [2] was “inactive” in each case. The Potency in assay [3] was 2.35 µM (active); in [4], 2.96 µM (active); in assay [5], 7.43 µM (active); in assay [6], 2.35 µM (active); in assay [7], 2.35 µM (active); in [8], 3.32 µM (active). In addition, in [9], the Potency is 7.43 µM (active).

Consider `C[C@H]1[C@@H](OC(=O)CCC(=O)O)O[C@@H]2O[C@@]3(C)CC[C@@H]4[C@H](C)CC[C@@H]1[C@@]24OO3`, for which the Potency result in [1], in assay [2], in assay [10], in assay [11] and in assay [13] was “inactive” throughout. For the same compound, the outcome in [12] was inactive. Also, the Potency in assay [3] is 11.8 µM (active); in assay [5], 14.8 µM (active); in assay [6], 0.833 µM (active); in assay [7], 2.35 µM (active); in [8], 1.48 µM (active); in assay [9] it was 0.166 µM (active). Further, the Potency in assay [14] was 0.332 µM (active).

Consider `OCCNC1CCCc2c1[nH]c1ccc(-c3ccccc3)cc21` (centres undefined), for which the Potency result in assay [1], in [2], in assay [10], in assay [11] and in assay [13] was “inactive” each time. Further, the compound was called inactive in assay [12]. In addition, the Potency in assay [3] was 18.7 µM (active); in assay [4] it was 10.5 µM (active); in assay [6], 16.6 µM (active); in assay [9], 23.5 µM (active); in [14], 18.7 µM (active).

Turning to `CCOC(=O)[C@@H](N)Cc1ccc(-c2cc(O[C@H](c3ccc(Cl)cc3-n3ccc(C)n3)C(F)(F)F)nc(N)n2)cc1`, the Potency entry in assay [1], in assay [2], in assay [10], in [11] and in [13] was “inactive” throughout. Also, the outcome in [12] was inactive. Further, the Potency in [3] is 23.5 µM (active); in assay [4] it was 23.5 µM (active); in assay [5] it was 18.7 µM (active); in [6] it was 9.35 µM (active); in [8] it was 9.35 µM (active); in [9], 9.35 µM (active). For the same compound, in assay [14], the Potency is 11.8 µM (active).

Regarding `Cc1cc(O)c2c(c1)C(=O)c1cccc(O)c1C2=O`, the Potency entry in assay [15], in assay [2], in assay [3], in assay [4], in [5] and in assay [6] was “inactive” each time. Further, the Potency result in [9] and in assay [14] was “inactive” throughout. In addition, the Potency in [1] was 8.17 µM (active).

Consider `Oc1ccc([C@@H]2Oc3ccc(O)cc3[C@@H]3CCC[C@@H]32)cc1`, for which the Potency entry in [1], in assay [2], in assay [10], in assay [11], in [13] and in assay [6] was “inactive” each time. Besides, the Potency result in assay [9] and in assay [14] was “inactive” in each case. The result in [12] was inactive. Moreover, in assay [7], the Potency is 23.5 µM (active).

With `C=CC(=O)Nc1ccc2ncnc(Nc3ccc(OCc4cccc(F)c4)c(Cl)c3)c2c1`, the Potency entry in assay [1], in assay [2], in [10], in assay [11] and in [13] was “inactive” each time. Also, the Potency in assay [3] was 6.62 µM (active); in [4], 0.187 µM (active); in assay [5] it was 5.26 µM (active); in assay [6] it was 0.0209 µM (active); in assay [7] it was 0.296 µM (active); in assay [8], 0.0418 µM (active). In addition, the Potency in assay [9] is 0.0418 µM (active); in assay [14], 0.148 µM (active).

`CCC(C(=O)O)C1CCC(C)C(C(C)C(O)C(C)C(=O)C(CC)C2OC3(C=CC(O)[C@@]4(CC[C@](C)(C5CC[C@@](O)(CC)C(C)O5)O4)O3)C(C)CC2C)O1` (some centres undefined): the Potency result in [1] and in assay [2] was “inactive” throughout. Further, the Potency in [3] was 16.6 µM (active); in assay [4] it was 4.69 µM (active); in assay [5], 5.9 µM (active); in [6], 0.132 µM (active); in [7], 1.87 µM (active); in assay [8], 0.209 µM (active).

Turning to `Cn1cnc2c(F)c(Nc3ccc(Br)cc3F)c(C(=O)NOCCO)cc21`, the Potency result in assay [1], in assay [2], in [10], in [11], in [13] and in [3] was “inactive” each time. Further, the Potency result in assay [5] and in assay [7] was “inactive” in each case. For the same compound, the compound was classed as inactive in assay [12]. The values for the Potency in assay [6], in assay [8] and in [9] were 1.05 µM (active), 0.0033 µM (active) and 0.0833 µM (active), respectively.

For `CCN(CC)Cc1ccc2cc(COC(=O)Nc3ccc(C(=O)NO)cc3)ccc2c1`, the Potency entry in [1], in assay [2], in [10] and in [13] was “inactive” throughout. Also, in assay [12], the call was inactive. The Potency in [3] is 0.372 µM (active); in [4] it was 0.526 µM (active); in assay [5], 1.05 µM (active); in assay [6], 0.743 µM (active); in assay [7], 0.59 µM (active); in [8], 0.662 µM (active). Also, the Potency in assay [9] was 0.833 µM (active); in [14], 0.469 µM (active).

Take `Nc1ccc(C(=O)Nc2cccc(-c3nc(N4CCOCC4)c4oc5ncccc5c4n3)c2)cn1`: the Potency result in [1], in [2], in assay [10], in assay [11] and in assay [13] was “inactive” throughout. Further, in [12], the compound was called inactive. Besides, the Potency was 18.7 µM (active) in [3]; 0.935 µM (active) in assay [4]; 16.6 µM (active) in assay [5]; 6.62 µM (active) in assay [6]; 6.62 µM (active) in assay [7]; 1.66 µM (active) in assay [8]. Besides, the Potency in assay [9] is 6.62 µM (active); in assay [14], 0.418 µM (active).

For the compound `CCc1nc(-c2cccc(C)c2)c(-c2ccnc(NC(=O)c3ccccc3)c2)s1`, the Potency entry in assay [1], in assay [2], in assay [10], in assay [11] and in [13] was “inactive” in each case. Moreover, the result in assay [12] was inactive. Moreover, the Potency in assay [3] is 18.7 µM (active); in assay [5], 16.6 µM (active); in assay [6], 18.7 µM (active); in [9], 3.32 µM (active).

On to `COc1ccc([C@@H]2CNC(=O)C2)cc1OC1CCCC1`, for which the Potency result in assay [1], in assay [2], in [3], in assay [5], in assay [6] and in assay [7] was “inactive” in each case. In addition, the Potency entry in assay [8] and in [9] was “inactive” each time. Moreover, in assay [4], the Potency is 3.72 µM (active).

For the compound `Cc1cnc(Nc2ccc(CN3CCOCC3)cc2)nc1Nc1cccc(S(=O)(=O)NC(C)(C)C)c1`, the Potency result in [1], in assay [2], in assay [10], in assay [11] and in assay [13] was “inactive” throughout. Also, the compound was classed as inactive in assay [12]. The Potency was 2.64 µM (active) in [3], 1.87 µM (active) in [4], 5.9 µM (active) in assay [5] and 3.32 µM (active) in assay [7].
